Our source for the Potency and outcome values is PubChem BioAssay (Tox21).

Each structure is given as a SMILES string. Records with an inconclusive call do not appear. Activity calls are given as the source filed them. Unless noted, calls come from the whole dose curve.

Assay [1] in a line: qHTS assay to identify small molecule antagonists of the sonic hedgehog signaling (Shh) pathway (AID 1259369). Note: potency is the fitted concentration of half-maximal effect; nearly all actives have a fitted effect of over 45% in size. The gist of the method:
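Conditioned medium drives Shh signalling in 3T3Gli1-Luc cells; compounds in DMSO co-applied, 24hr at 37 C, then luciferase luminescence.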

The nature of assay [2]: qHTS assay to identify small molecule agonists of the estrogen receptor beta (ER-beta) signaling pathway - cell viability counter screen (AID 1259380; active = well fitted curve in the direction sought with a large enough effect in the repeat runs; an effect the other way counts as inactive or inconclusive; note: nearly all actives have a fitted effect of over 30% in size; note: potency is the fitted concentration of half-maximal effect). In a few lines:
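Cells used were ER-beta-UAS-bla HEK293T in medium with 2% charcoal-stripped FBS. They were treated for 16 hr at 37C. Viability came from CellTiter-Glo luminescence.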

The nature of assay [3]: qHTS assay to identify small molecule antagonists of the estrogen receptor beta (ER-beta) signaling pathway - cell viability counter screen (AID 1259382; active = well fitted curve in the direction sought with a large enough effect in the repeat runs; an effect the other way counts as inactive or inconclusive; note: nearly all actives have a fitted effect of over 55% in size; note: potency is the fitted concentration of half-maximal effect). The gist of the method:
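Agonist-stimulated (1nM E2) ER-beta-UAS-bla HEK293T cells are incubated with library compounds for 16 hr at 37C. Cell viability is then assessed in the reporter-assay wells by adding CellTiter-Glo and reading luminescence after 30 min.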

Assay [4] in a line: qHTS assay to identify small molecule agonists or antagonists of the thyroid stimulating hormone receptor (TSHR) signaling pathway - wild type cell line counter screen (AID 1259384). The gist of the method: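 Counter screen in untransfected Hek293: compounds (15-point titration, triplicate) plus phosphodiesterase inhibitor Ro20-1724 added after 18 h plating; 30 min RT. Intracellular cAMP via competitive d2/cryptate immunoassay, 1 h incubation.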

Assay [5] is described as follows: qHTS assay to identify small molecule agonists of the estrogen receptor alpha (ER-alpha) signaling pathway in the presence of an antagonist - cell viability counter screen (AID 1259386; active = well fitted curve in the direction sought with a large enough effect in the repeat runs; an effect the other way counts as inactive or inconclusive;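 note: series mostly up to about 92 µM; cells exposed to compounds for 22 h at 37 °C before the viability read; nearly all actives have a fitted effect of over 30% in size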). In a few lines:
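ICI-182,780 at 10.0nM final accompanies the compound titration (15 concentrations, 22hr, 37C) on VM7Luc4E2 cells. The CellTiter-Fluor fluorescence readout runs in the same wells as the luciferase assay.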

In assay [6] the target is Progesterone receptor (Homo sapiens) (UniProt P06401). As to the kind of experiment: qHTS assay to identify small molecule antagonists of the progesterone receptor (PR) signaling pathway (AID 1346795; active = well fitted inhibition curve with a large enough effect in the signal ratio in the repeat runs, not every such curve was filed as active; the % refers to the signal ratio; note: potency is the fitted concentration of half-maximal effect). In a few lines:
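Stimulus R5020 at 1 nM final; cells HEK293T PR-UAS-bla; medium with 2% charcoal-stripped FBS; compound exposure 16 hr at 37C, 5% CO2; detection by FRET beta-lactamase substrate, 2 hr, room temperature.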

A short description of assay [7]: qHTS assay to identify small molecule antagonists of the progesterone receptor (PR) signaling pathway - cell viability counter screen (AID 1346798; active = well fitted curve in the direction sought with a large enough effect in the repeat runs; an effect the other way counts as inactive or inconclusive; note: nearly all actives have a fitted effect of over 50% in size; note: potency is the fitted concentration of half-maximal effect). In a few lines:
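In the same plates used for the beta-lactamase readout, cell viability of compound- and R5020-treated PR-UAS-bla HEK293T cells (16 hr, 37C) was assessed by CellTiter-Glo luminescence.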

Assay [8] in a line: qHTS assay to identify small molecule agonists of the TGF-beta/Smad signaling pathway (AID 1346859; active = well fitted activation curve with a large enough effect in the signal ratio in the repeat runs, not every such curve was filed as active; the % refers to the signal ratio; note: series mostly up to about 77 µM). In a few lines: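 Screening used HEK 293T SBE-bla cells at 4,000/well. Test agents: 5 hr, 37 C. Detection: FRET substrate, 2 hr RT, then excitation 405 nm with emissions at 460 and 530 nm.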
Assay [9] addresses Thyrotropin-releasing hormone receptor (Homo sapiens) (UniProt P34981). The assay can be described thus: qHTS assay to identify small molecule antagonists of the thyrotropin-releasing hormone receptor (TRHR) signaling pathway (AID 1346877; active = well fitted inhibition curve with a large enough effect in the repeat runs, not every such curve was filed as active; note: potency is the fitted concentration of half-maximal effect). The gist of the method: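 Screening used HEK293 cells engineered with TRHR, with a brief 5 min room-temperature compound exposure preceding addition of TRH to 1 nM. The read-out was kinetic calcium-dye fluorescence, concentration-response from 15 doses in triplicate.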

The target in assay [10] is Androgen receptor (Homo sapiens) (UniProt P10275). As to the kind of experiment: qHTS assay to identify small molecule agonists of the androgen receptor (AR) signaling pathway in the presence of an antagonist (AID 1259381). Note: nearly all actives have a fitted effect of over 15% in size. The gist of the method: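 Using human MDA-kb2 cells with an MMTV promoter–luciferase construct (AR and GR response elements), agonist activity is scored under 3.0uM nilutamide (final) co-treatment; 16hr incubation, 37C, luminescence readout via ONE-Glo.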

Assay [11] has as its target Estrogen receptor (Homo sapiens) (UniProt P03372). The assay can be described thus: qHTS assay to identify small molecule agonists of the estrogen receptor alpha (ER-alpha) signaling pathway in the presence of an antagonist (AID 1259383). Note: top concentration of the series differs between compounds; nearly all actives have a fitted effect of over 15% in size. The gist of the method:
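Using VM7Luc4E2 cells seeded 24hr before treatment, antagonist ICI-182,780 (10.0nM final) was added, followed by compounds at 15 concentrations. Plates incubated 22hr; ONE-Glo luminescence quantified reporter activity.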

Assay [12] concerns the target Thyrotropin receptor (Homo sapiens) (UniProt P16473). The assay can be described thus: qHTS assay to identify small molecule antagonists of the thyroid stimulating hormone receptor (TSHR) signaling pathway (AID 1259385). Note: nearly all actives have a fitted effect of over 20% in size. In a few lines:
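Antagonist mode: compound-treated TSHR-expressing HEK293 cells were stimulated with 1.5 ng/mL TSH (final) in presence of Ro20-1724 for 30 min at RT. HTRF cAMP detection after 1 h; each compound tested at 15 concentrations, triplicate.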

Assay [13] is described as follows: qHTS assay to identify small molecule antagonists of the TGF-beta/Smad signaling pathway - cell viability counter screen (AID 1346824; active = well fitted curve in the direction sought with a large enough effect in the repeat runs; an effect the other way counts as inactive or inconclusive; note: nearly all actives have a fitted effect of over 50% in size). In a few lines: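 Cytotoxicity counter-screen run in the same wells as the beta-lactamase Smad reporter read: CellTiter-Glo luminescence after 30 min at room temperature. HEK 293T SBE-bla cells had 5 hr compound exposure at 37 C with TGF-beta1 (0.25 ng/mL stock).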

Assay [14] can be described thus: qHTS assay to identify small molecule agonists of the TGF-beta/Smad signaling pathway - cell viability counter screen (AID 1346829; active = well fitted curve in the direction sought with a large enough effect in the repeat runs; an effect the other way counts as inactive or inconclusive; note: top concentration of the series differs between compounds; nearly all actives have a fitted effect of over 45% in size). The gist of the method:
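Cytotoxicity counter screen: CellTiter-Glo luminescence (30 min, room temperature) measured in the SBE-bla HEK 293T reporter wells after 5 hr compound treatment at 37 C and the 2 hr substrate step.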

The target of assay [15] is Thyrotropin-releasing hormone receptor (Homo sapiens) (UniProt P34981). The assay can be described thus: qHTS assay to identify small molecule agonists of the thyrotropin-releasing hormone receptor (TRHR) signaling pathway (AID 1346891). Note: series mostly up to about 58 µM. The gist of the method: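 Readout was intracellular calcium fluorescence in TRHR-Hek293 cells. Cells were incubated 18 h, dye-loaded 2 h at 37 °C, and treated with compound in agonist mode.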

Assay [16] deals with Estrogen receptor beta (Homo sapiens) (UniProt Q92731). The assay can be described thus: qHTS assay to identify small molecule agonists of the estrogen receptor beta (ER-beta) signaling pathway (AID 1259377; active = well fitted activation curve with a large enough effect in the signal ratio in the repeat runs, not every such curve was filed as active; the % refers to the signal ratio). In a few lines:
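Reporter cells (HEK293T, ER-beta-UAS-bla) receive compounds or DMSO after a 6 hr pre-incubation. They then incubate 16 hr at 37C/5% CO2, and fluorescence from LiveBLAzer B/G substrate is measured after 2 hours at room temperature.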

The target is the same in assay [17]. The assay can be described thus: qHTS assay to identify small molecule antagonists of the estrogen receptor beta (ER-beta) signaling pathway (AID 1259378; active = well fitted inhibition curve with a large enough effect in the signal ratio in the repeat runs, not every such curve was filed as active; the % refers to the signal ratio). In a few lines: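 Antagonist mode: compounds added to beta-lactamase reporter HEK293T ER-beta-UAS cells stimulated with E2 (1nM final), 16 hr at 37C. LiveBLAzer B/G FRET substrate, 2 hours room temperature, fluorescence read-out.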

A short description of assay [18]: qHTS assay to identify small molecule agonists of the androgen receptor (AR) signaling pathway in the presence of an antagonist - cell viability counter screen (AID 1259379; active = well fitted curve in the direction sought with a large enough effect in the repeat runs; an effect the other way counts as inactive or inconclusive;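 note: MDA-kb2 human breast cancer cells carrying an MMTV luciferase reporter; series mostly up to about 92 µM; nearly all actives have a fitted effect of over 25% in size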). The gist of the method: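 A CellTiter-Fluor read-out measured viability of MDA-kb2 reporter cells (MMTV promoter with AR and GR response elements). Treatment: nilutamide 3.0uM final with compounds at 15 concentrations, 16 hr, 37C, 0% CO2.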

Assay [19] addresses Progesterone receptor (Homo sapiens) (UniProt P06401). As to the kind of experiment: qHTS assay to identify small molecule agonists of the progesterone receptor (PR) signaling pathway (AID 1346784). Note: nearly all actives have a fitted effect of over 30% in size. In a few lines:
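Reporter assay, GripTite PR-UAS-bla HEK 293T cells: 16 hr exposure to DMSO-dissolved compounds at 37C, 5% CO2, in steroid-depleted (2% charcoal-stripped FBS) medium; beta-lactamase measured by FRET fluorescence.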

Assay [20] in a line: qHTS assay to identify small molecule agonists of the progesterone receptor (PR) signaling pathway - cell viability counter screen (AID 1346799). Note: nearly all actives have a fitted effect of over 45% in size. The gist of the method: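 Multiplexed viability read: CellTiter-Glo luminescence, 30 min RT, following LiveBLAzer FRET measurement on PR-UAS-bla HEK293T cells exposed to compounds 16 hr.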

Sequence of Thyrotropin-releasing hormone receptor (Homo sapiens) (P34981 whole entry, looked up): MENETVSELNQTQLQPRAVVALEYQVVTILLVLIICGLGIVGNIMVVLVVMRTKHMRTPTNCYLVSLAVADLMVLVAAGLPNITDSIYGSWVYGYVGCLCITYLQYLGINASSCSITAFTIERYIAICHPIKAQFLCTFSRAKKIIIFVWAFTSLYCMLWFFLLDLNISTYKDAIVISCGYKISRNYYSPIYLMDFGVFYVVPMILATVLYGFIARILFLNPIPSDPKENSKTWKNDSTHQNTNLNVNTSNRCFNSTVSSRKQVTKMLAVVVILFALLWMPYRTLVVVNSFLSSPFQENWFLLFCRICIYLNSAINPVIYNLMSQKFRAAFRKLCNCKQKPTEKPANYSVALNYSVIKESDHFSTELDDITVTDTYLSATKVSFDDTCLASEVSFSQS
Sequence of Thyrotropin receptor (Homo sapiens) (P16473 whole entry, looked up): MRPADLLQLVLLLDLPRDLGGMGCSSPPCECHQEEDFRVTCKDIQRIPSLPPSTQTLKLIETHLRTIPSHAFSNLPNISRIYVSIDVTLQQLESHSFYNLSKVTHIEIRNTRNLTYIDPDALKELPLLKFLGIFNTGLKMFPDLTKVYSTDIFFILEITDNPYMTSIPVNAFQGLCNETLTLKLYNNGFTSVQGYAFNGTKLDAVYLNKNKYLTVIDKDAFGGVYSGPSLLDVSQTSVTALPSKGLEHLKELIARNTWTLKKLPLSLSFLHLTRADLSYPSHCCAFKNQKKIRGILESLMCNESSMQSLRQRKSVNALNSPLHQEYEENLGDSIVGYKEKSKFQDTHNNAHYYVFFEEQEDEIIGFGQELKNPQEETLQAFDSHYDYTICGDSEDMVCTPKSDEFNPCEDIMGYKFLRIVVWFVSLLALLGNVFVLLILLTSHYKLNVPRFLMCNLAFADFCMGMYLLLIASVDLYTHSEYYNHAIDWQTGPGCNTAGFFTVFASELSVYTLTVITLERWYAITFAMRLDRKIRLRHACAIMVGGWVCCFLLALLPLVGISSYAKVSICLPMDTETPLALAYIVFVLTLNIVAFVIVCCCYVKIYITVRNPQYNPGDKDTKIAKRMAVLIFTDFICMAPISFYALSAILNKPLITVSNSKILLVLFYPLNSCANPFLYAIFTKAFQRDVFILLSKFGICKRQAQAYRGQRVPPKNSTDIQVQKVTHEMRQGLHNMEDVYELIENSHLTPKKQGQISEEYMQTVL
Sequence of Progesterone receptor (Homo sapiens) (P06401 whole entry, looked up): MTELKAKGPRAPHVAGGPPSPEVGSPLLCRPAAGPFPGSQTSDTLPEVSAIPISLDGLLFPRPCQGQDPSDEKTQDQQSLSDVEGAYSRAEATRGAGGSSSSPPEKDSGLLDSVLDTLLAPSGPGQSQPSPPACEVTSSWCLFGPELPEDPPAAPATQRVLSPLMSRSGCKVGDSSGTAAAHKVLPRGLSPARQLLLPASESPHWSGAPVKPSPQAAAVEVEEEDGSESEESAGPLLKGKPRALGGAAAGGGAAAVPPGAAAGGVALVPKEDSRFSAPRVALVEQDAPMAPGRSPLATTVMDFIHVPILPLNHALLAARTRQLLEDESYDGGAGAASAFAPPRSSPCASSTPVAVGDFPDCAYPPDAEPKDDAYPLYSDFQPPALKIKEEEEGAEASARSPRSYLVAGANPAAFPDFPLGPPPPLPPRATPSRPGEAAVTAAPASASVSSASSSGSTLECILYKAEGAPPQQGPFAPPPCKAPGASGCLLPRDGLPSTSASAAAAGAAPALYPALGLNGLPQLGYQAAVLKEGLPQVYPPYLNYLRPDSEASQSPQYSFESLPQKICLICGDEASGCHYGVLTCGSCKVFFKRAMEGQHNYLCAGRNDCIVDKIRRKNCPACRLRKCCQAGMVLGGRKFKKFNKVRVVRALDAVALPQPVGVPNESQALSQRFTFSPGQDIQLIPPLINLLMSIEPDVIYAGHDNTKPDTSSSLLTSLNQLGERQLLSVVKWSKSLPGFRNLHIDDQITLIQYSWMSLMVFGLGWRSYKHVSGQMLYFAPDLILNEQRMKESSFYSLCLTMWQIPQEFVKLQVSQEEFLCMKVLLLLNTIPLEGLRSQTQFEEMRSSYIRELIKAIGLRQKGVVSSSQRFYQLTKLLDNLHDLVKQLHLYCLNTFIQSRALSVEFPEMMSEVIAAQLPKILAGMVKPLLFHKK
Sequence of Estrogen receptor (Homo sapiens) (P03372 whole entry, looked up): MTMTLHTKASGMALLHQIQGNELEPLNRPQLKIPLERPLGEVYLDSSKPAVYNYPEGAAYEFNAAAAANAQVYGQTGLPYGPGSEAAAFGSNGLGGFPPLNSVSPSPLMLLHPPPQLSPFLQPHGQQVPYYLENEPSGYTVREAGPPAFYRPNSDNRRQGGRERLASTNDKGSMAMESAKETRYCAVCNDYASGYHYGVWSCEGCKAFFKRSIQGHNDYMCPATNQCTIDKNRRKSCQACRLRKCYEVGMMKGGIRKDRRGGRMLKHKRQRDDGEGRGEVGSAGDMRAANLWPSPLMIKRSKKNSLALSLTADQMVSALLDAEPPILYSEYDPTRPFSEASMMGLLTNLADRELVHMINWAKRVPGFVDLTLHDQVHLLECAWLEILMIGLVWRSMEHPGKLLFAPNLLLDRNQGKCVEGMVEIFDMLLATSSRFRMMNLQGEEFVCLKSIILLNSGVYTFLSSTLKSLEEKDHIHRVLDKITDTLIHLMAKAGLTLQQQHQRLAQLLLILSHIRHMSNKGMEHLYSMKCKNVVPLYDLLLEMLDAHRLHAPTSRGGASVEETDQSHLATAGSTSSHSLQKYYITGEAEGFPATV
Sequence of Androgen receptor (Homo sapiens) (P10275 whole entry, looked up): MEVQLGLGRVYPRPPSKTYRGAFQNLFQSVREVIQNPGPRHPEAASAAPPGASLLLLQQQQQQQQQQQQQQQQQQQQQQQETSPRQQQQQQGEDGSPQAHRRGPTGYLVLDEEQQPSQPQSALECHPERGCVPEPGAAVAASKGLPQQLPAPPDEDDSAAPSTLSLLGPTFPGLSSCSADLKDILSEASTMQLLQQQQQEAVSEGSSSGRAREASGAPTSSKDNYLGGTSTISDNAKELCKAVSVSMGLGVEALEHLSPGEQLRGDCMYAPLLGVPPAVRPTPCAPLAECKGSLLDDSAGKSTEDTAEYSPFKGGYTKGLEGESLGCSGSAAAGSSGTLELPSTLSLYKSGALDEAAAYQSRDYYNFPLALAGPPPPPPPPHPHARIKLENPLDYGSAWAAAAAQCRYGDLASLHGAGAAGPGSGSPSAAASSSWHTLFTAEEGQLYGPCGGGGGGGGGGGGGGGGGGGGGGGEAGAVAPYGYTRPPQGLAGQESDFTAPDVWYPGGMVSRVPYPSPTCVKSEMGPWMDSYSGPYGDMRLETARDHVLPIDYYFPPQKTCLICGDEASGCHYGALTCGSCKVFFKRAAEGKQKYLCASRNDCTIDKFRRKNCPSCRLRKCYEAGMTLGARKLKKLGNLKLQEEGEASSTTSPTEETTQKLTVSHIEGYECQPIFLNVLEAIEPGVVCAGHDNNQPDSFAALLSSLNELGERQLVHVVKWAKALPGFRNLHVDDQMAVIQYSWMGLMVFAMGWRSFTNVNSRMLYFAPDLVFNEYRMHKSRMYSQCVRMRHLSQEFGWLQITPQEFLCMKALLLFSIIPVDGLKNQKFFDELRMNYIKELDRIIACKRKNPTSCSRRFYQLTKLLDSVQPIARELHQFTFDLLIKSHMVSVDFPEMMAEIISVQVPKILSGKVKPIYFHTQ
Sequence of Estrogen receptor beta (Homo sapiens) (Q92731 whole entry, looked up): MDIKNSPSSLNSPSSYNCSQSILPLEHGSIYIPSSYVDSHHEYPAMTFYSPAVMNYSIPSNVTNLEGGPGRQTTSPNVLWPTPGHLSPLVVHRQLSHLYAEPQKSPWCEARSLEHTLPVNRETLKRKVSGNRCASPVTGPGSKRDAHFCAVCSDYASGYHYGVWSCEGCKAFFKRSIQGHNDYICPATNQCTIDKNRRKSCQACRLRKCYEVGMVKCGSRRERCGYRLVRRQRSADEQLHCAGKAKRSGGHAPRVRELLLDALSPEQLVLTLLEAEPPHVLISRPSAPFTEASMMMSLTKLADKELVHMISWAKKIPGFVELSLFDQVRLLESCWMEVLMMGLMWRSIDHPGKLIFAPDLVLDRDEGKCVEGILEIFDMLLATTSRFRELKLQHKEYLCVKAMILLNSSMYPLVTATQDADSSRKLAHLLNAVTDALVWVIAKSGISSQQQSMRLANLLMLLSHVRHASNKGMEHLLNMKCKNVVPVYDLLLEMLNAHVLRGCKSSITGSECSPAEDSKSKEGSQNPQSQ

For `CN(C)S(=O)(=O)N(SC(F)(Cl)Cl)c1ccccc1`, the Potency in assay [1] was 2.17 µM (active); in assay [2] it was 38.6 µM (active); in assay [3], 54.5 µM (active); in assay [6] it was 48.6 µM (active); in assay [7], 61.1 µM (active); in [9], 12 µM (active). Also, the compound was classed as inactive in [4] and in assay [8]. Further, the Potency result in assay [5] is “inactive”.

Take `CC(C)(C)C(O)C(Oc1ccc(-c2ccccc2)cc1)n1cncn1` (centres undefined): the Potency in assay [1] is 12.2 µM (active); in assay [6], 61.1 µM (active). Besides, the Potency entry in assay [10], in assay [11], in [12], in [5], in [13] and in assay [14] was “inactive” throughout. Moreover, the Potency result in assay [9] and in assay [15] was “inactive” throughout. In addition, the result in [4] and in assay [8] was inactive.

For `COC(=O)N(C(=O)N1COC2(C(=O)OC)Cc3cc(Cl)ccc3C2=N1)c1ccc(OC(F)(F)F)cc1` (centres undefined), the Potency result in assay [16], in assay [17], in [18], in assay [2], in assay [10] and in [3] was “inactive” in each case. Also, the Potency result in [11], in assay [12], in assay [19], in assay [13] and in [14] was “inactive” in each case. The compound was classed as inactive in assay [4] and in assay [8].

For the compound `CC(C)OC(=S)S`, the Potency result in assay [16], in assay [2], in [3], in [11], in assay [12] and in assay [5] was “inactive” each time. For the same compound, the Potency entry in assay [13] and in assay [9] was “inactive” each time. In assay [7], the Potency was 7.7 µM (active). Further, in assay [8], the compound was classed as inactive.

Regarding `CCOCCOC(C)=O`, the Potency entry in assay [18], in [3], in assay [11], in assay [12], in assay [9] and in [15] was “inactive” in each case. The outcome in assay [4] and in [8] was inactive.

For the compound `C[C@@H](Oc1ccc(Cl)cc1Cl)C(=O)O`, the Potency result in assay [2], in assay [3], in assay [11], in assay [12], in assay [5] and in assay [19] was “inactive” each time. In addition, the Potency result in assay [7], in [13], in [14], in assay [9] and in [15] was “inactive” each time. Moreover, the call in [4] was inactive.

Consider `CS(=O)(=O)c1ccc(C(=O)C2C(=O)CCCC2=O)c([N+](=O)[O-])c1`, for which the Potency result in assay [18], in assay [11], in assay [12], in assay [13], in [14] and in assay [15] was “inactive” each time. Further, the outcome in assay [4] was inactive.

In the case of `CCC(C)(C)C(=O)OC1=C(c2ccc(Cl)cc2Cl)C(=O)OC12CCCCC2`, the Potency entry in assay [18], in [2], in assay [10], in assay [3], in assay [11] and in assay [12] was “inactive” in each case. Further, the Potency entry in assay [5], in assay [19], in assay [6], in assay [20], in assay [13] and in [9] was “inactive” throughout. Also, in [15], the Potency entry was “inactive”. Also, the compound was classed as inactive in assay [4] and in assay [8].

For `CC(C)CCCCCCCOP(=O)(Oc1ccccc1)Oc1ccccc1`, the Potency entry in assay [18], in assay [2], in assay [3], in assay [11], in [12] and in [5] was “inactive” throughout. Besides, the Potency result in assay [19], in assay [20], in assay [13], in assay [14] and in assay [9] was “inactive” each time. The Potency in assay [6] is 24.5 µM (active). The compound was classed as inactive in [8].
